Experimental data as given in PubChem BioAssay (EPA / NIEHS).
Results filed as inconclusive are left out. Activity calls are given as the source filed them. The calls were made as follows, unless noted: active = hit-call score of the fitted dose curve at least 0.9, where 1 is the maximum; inconclusive = response in the unintended direction; inactive = score below 0.9.

Legend:
[1] = Tanguay_ZF_120hpf_PE_legacy: (Legacy) Oregon State University Tanguay Lab 120 Hour Post-fertilization zebrafish Assay for Pericardial Edema (AID 2283640);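 as to AC50: potency for increased incidence of pericardial edema versus DMSO baseline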
Method in brief: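 Read-out is the presence or absence of pericardial edema at 120 hpf under brightfield, with gain of signal fitted against DMSO controls. Larvae (5D wild-type) were statically exposed at 28C with 0.64% final DMSO.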

[2] = Tanguay_ZF_120hpf_BRAI_legacy: (Legacy) Oregon State University Tanguay Lab 120 Hour Post-fertilization zebrafish Assay for Brain Malformation (AID 2283641)
Method in brief: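 Brain malformation in Tropical 5D zebrafish was recorded as a binary endpoint after static compound exposure from early development to 120 hpf at 28C. Activity was analysed against DMSO as negative control.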

[3] = Tanguay_ZF_120hpf_PFIN_legacy: (Legacy) Oregon State University Tanguay Lab 120 Hour Post-fertilization zebrafish Assay for Pectoral Fin Malformation (AID 2283648);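 also: each larva judged yes or no for fin defect by brightfield with dead larvae skipped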
Method in brief: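 5D WT zebrafish; pronase dechorionation 4 hpf; 1 embryo/well at 6 hpf; static exposure to 120 hpf, 28C, sealed, foil-covered; final DMSO 0.64% v/v; 5 uM trimethyltin chloride positive control; fin defect scored yes/no.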

[4] = Tanguay_ZF_120hpf_CFIN_legacy: (Legacy) Oregon State University Tanguay Lab 120 Hour Post-fertilization zebrafish Assay for Caudal Fin Malformation (AID 2283649)
Method in brief: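 Embryos were collected from Tropical 5D wild-type adults and dechorionated at 4 hpf. At 6 hpf each was exposed, one per well, at 0.64% DMSO and 28C. At 120 hpf fin morphology was scored; dead embryos were excluded.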

[5] = Tanguay_ZF_120hpf_PIG_legacy: (Legacy) Oregon State University Tanguay Lab 120 Hour Post-fertilization zebrafish Assay for Pigmentation Malformation (AID 2283650)
Method in brief: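 Pronase dechorionation at 4 hpf; embryos plated at 6 hpf, one per well; static exposure, sealed and foil-covered, 28C, to 120 hpf; pigmentation read by brightfield, binary; DMSO 0.64% baseline, 5uM trimethyltin chloride positive control.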

[6] = Tanguay_ZF_120hpf_CIRC_legacy: (Legacy) Oregon State University Tanguay Lab 120 Hour Post-fertilization zebrafish Assay for Circulatory Malformation (AID 2283651)
Method in brief: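 Tropical 5D wild-type embryos, dechorionated with pronase at 4 hpf, were placed singly in wells at 6 hpf and exposed statically at 28C to 120 hpf (0.64% DMSO final). Circulatory malformation was scored present/absent by brightfield microscopy.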

[7] = Tanguay_ZF_120hpf_SWIM_legacy: (Legacy) Oregon State University Tanguay Lab 120 Hour Post-fertilization zebrafish Assay for Swim Bladder Malformation (AID 2283654);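 also: swim bladder malformation in each larva scored yes or no under brightfield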
Method in brief: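 Embryos lacking chorions were exposed individually and statically to test chemical from 6 to 120 hpf at 28C, with 0.64% DMSO as vehicle. At 120 hpf, swim bladder malformation was recorded as present or absent by brightfield microscopy.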

[8] = Tanguay_ZF_120hpf_TRUN_legacy: (Legacy) Oregon State University Tanguay Lab 120 Hour Post-fertilization zebrafish Assay for Truncated Body (AID 2283655)
Method in brief: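 5D wild-type larvae; pronase dechorionation; static exposure 6→120 hpf, 28C; DMSO 0.64% final; 5uM trimethyltin chloride positive control. Readout: presence/absence of truncated body, analyzed relative to DMSO.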

[9] = Tanguay_ZF_120hpf_NC_legacy: (Legacy) Oregon State University Tanguay Lab 120 Hour Post-fertilization zebrafish Assay for Notochord and Tail Malformation (AID 2283656)
Method in brief: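 Dechorionated 5D zebrafish, 1/well from 6 hpf; static exposure to 120 hpf, 28C, sealed, dark; final DMSO 0.64% v/v. NC scored binary (present/absent); dead embryos not scored. Fit vs DMSO baseline, gain direction.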

[10] = read-out: Broad substrate specificity ATP-binding cassette transporter ABCG2 (Homo sapiens) (UniProt Q9UNQ0); assay: CLD_ABCG2_6hr: CellzDirect (CLD) Gene Expression Assay for ABC Transporter (ABCG2) at 6 hours (AID 2283660)
Method in brief: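 Primary human hepatocytes dosed daily with chemicals at multiple concentrations (0.2% DMSO vehicle), harvested 6 h after dosing. ABCG2 mRNA induction read by quantitative nuclease protection assay (qNPA) chemiluminescence; gain of signal fitted against DMSO baseline.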

[11] = read-out: xenobiotic metabolism (CYP1A1), CYP1A1 (gene 1543); assay: CLD_CYP1A1_6hr: CellzDirect (CLD) Gene Expression Assay for xenobiotic metabolism (CYP1A1) at 6 hours (AID 2283661);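 as to AC50: potency for transcript induction above DMSO vehicle baseline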
Method in brief: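 Primary human hepatocytes from two donors, compound versus 0.2% DMSO vehicle. CYP1A1 mRNA measured 6 h after dosing by quantitative nuclease protection assay with chemiluminescent read-out; induction fitted relative to DMSO, cytotoxicity flagged by microscopy.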

[12] = read-out: xenobiotic metabolism (CYP1A2), CYP1A2 (gene 1544); assay: CLD_CYP1A2_6hr: CellzDirect (CLD) Gene Expression Assay for xenobiotic metabolism (CYP1A2) at 6 hours (AID 2283663);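 as to AC50: potency is for induction meaning a rise in mRNA above DMSO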
Method in brief: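 Primary human hepatocytes from two donor preparations, dosed daily with multiple concentrations in 0.2% DMSO and harvested at 6 h. CYP1A2 mRNA induction measured by chemiluminescent qNPA, gain of signal fitted against DMSO; cytotoxicity flagged morphologically.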

[13] = Tanguay_ZF_120hpf_OTIC_legacy: (Legacy) Oregon State University Tanguay Lab 120 Hour Post-fertilization zebrafish Assay for Otic Vesicle Malformation (AID 2283639)
Method in brief: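 Tropical 5D wild-type zebrafish embryos were exposed statically in sealed, foil-covered plates at 28C until 120 hpf, with 0.64% (vol/vol) DMSO final. Otic vesicle malformation was scored present/absent by brightfield microscopy, with DMSO as baseline.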

[14] = read-out: ABC Transporter (ABCB1), ABCB1 (gene 5243); assay: CLD_ABCB1_6hr: CellzDirect (CLD) Gene Expression Assay for ABC Transporter (ABCB1) at 6 hours (AID 2283659);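 also: hits raise ABCB1 transcript above the DMSO vehicle baseline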
Method in brief: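 Primary human hepatocytes (two donor preparations) dosed daily for two days with chemicals at multiple concentrations, 0.2% DMSO vehicle; harvested 6 h post-dose. ABCB1 mRNA induction quantified by qNPA chemiluminescence; gain-of-signal fitted versus DMSO.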

[15] = CCTE_Simmons_CellTiterGLO_HEK293T: Viability Assessment in CCTE's Assays for Thyroperoxidase (TPO) Inhibition, Simmons Lab (AID 2283665);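 as to AC50: cells exposed to compound for 24 h before readout; actives reduce ATP signal below DMSO vehicle meaning cytotoxicity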
Method in brief: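 HEK293T cells in DMEM with 1% FBS were dosed with 8 concentrations (5 nM–87.5 uM final, 0.5% DMSO) for 24 hr at 37C; ATP content was read by CellTiter-Glo luminescence, loss-of-signal versus DMSO, three biological replicates.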

[16] = Tanguay_ZF_120hpf_SOMI_legacy: (Legacy) Oregon State University Tanguay Lab 120 Hour Post-fertilization zebrafish Assay for Somite Malformation (AID 2283647)
Method in brief: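 5D WT zebrafish; chorion removed 4 hpf; 1 embryo/well from 6 hpf; static exposure to 120 hpf, 28C, 0.64% DMSO final. Endpoint: somite malformation, binary, brightfield. Mortality excluded.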

[17] = read-out: solute carrier (SLC22A6), SLC22A6 (gene 9356); assay: LTEA_HepaRG_SLC22A6: Life Technologies and Expression Analysis (LTEA) Assay for solute carrier (SLC22A6) using HepaRG (AID 2283653; active = hit-call score of the fitted dose curve at least 0.9, where 1 is the maximum; inactive = score below 0.9); conditions: mRNA level, 48 h; actives raise or lower the signal
Method in brief: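 This endpoint tracks SLC22A6 mRNA induction or suppression in human HepaRG cultures after 48 h dosing, concentrations reaching 100 uM. Values derive from bidirectional fitting against DMSO controls.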

[18] = read-out: solute carrier (SLC10A1), SLC10A1 (gene 6554); assay: LTEA_HepaRG_SLC10A1: Life Technologies and Expression Analysis (LTEA) Assay for solute carrier (SLC10A1) using HepaRG (AID 2283657; active = hit-call score of the fitted dose curve at least 0.9, where 1 is the maximum; inactive = score below 0.9); conditions: mRNA level, 48 h; actives raise or lower the signal
Method in brief: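 Transcript levels were measured by qRT-PCR after human HepaRG cells received test chemical for 48 hours, up to 100 uM in half-log dilutions. Values come from bidirectional concentration-response fitting relative to 0.5% DMSO vehicle.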

[19] = read-out: matrix metalloproteinase-1 (MMP1), MMP1 (gene 4312); assay: LTEA_HepaRG_MMP1: Life Technologies and Expression Analysis (LTEA) Assay for matrix metalloproteinase-1 (MMP1) using HepaRG (AID 2283658; active = hit-call score of the fitted dose curve at least 0.9, where 1 is the maximum; inactive = score below 0.9); conditions: mRNA level, 48 h; actives raise or lower the signal
Method in brief: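 Bidirectional concentration-response fitting relative to 0.5% DMSO gives the endpoint, derived from MMP1 mRNA levels (qRT-PCR) in human HepaRG cells treated 48 h with chemicals up to 100 uM.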

[20] = read-out: kallikrein-3 (KLK3), KLK3 (gene 354); assay: LTEA_HepaRG_KLK3: Life Technologies and Expression Analysis (LTEA) Assay for kallikrein-3 (KLK3) using HepaRG (AID 2283652; active = hit-call score of the fitted dose curve at least 0.9, where 1 is the maximum; inactive = score below 0.9); conditions: mRNA level, 48 h; actives raise or lower the signal
Method in brief: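 Differentiated human HepaRG cells in serum-free induction medium exposed 48 h in duplicate, eight-point half-log series from 100 uM in 0.5% DMSO. KLK3 mRNA by qRT-PCR, normalised to ACTB, GAPDH, POLR2A; bidirectional fit versus DMSO.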

Measured: AC50

Broad substrate specificity ATP-binding cassette transporter ABCG2 (Homo sapiens), sequence (Q9UNQ0 whole entry, looked up): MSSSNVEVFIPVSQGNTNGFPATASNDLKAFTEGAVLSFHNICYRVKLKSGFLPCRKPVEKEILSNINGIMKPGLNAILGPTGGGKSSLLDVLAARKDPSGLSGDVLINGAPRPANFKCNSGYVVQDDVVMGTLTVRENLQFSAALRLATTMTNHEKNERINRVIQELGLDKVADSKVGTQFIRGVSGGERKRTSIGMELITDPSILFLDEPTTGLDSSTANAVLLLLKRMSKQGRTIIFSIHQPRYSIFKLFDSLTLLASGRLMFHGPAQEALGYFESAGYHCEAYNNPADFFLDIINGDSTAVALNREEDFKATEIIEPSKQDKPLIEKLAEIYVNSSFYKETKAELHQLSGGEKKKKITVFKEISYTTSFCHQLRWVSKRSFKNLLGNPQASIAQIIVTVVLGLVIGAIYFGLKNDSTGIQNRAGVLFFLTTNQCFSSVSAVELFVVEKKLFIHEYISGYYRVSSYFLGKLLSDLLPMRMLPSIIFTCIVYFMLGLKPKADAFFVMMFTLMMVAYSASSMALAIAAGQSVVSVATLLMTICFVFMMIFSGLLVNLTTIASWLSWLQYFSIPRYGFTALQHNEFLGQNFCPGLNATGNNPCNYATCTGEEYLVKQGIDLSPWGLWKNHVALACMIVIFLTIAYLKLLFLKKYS

CC(C1CC1)C(O)(Cn1cncn1)c1ccc(Cl)cc1 (stereo not given)
active: [1] 15.1 µM | [2] 22.6 µM | [3] 25.9 µM | [7] 32.6 µM | [11] 0.0103 µM | [12] 0.00638 µM
inactive: [4] | [5] | [6] | [8] | [9] | [10]

CCOP(=O)(SC(C)CC)N1CCSC1=O (stereo not given)
not listed: [12] | [16] | [17] | [18] | [19] | [20]
inactive: all other assays above

CCc1cccc(CC)c1N(COC)C(=O)CCl
not listed: [4] | [11] | [12] | [14] | [15] | [20]
inactive: all other assays above

CC[C@H](C)[C@H]1O[C@]2(C=C[C@@H]1C)C[C@@H]1C[C@@H](C/C=C(\C)[C@@H](O[C@H]3C[C@H](OC)[C@@H](O[C@H]4C[C@H](OC)[C@@H](NC)[C@H](C)O4)[C@H](C)O3)[C@@H](C)/C=C/C=C3\CO[C@@H]4[C@H](O)C(C)=C[C@@H](C(=O)O1)[C@]34O)O2
active: [18] 5 µM | [10] 29.5 µM | [12] 10.5 µM
not listed: [4] | [5] | [11] | [14] | [15] | [16]
inactive: all other assays above

CCOP(=S)(OCC)Oc1ccc([N+](=O)[O-])cc1
active: [11] 3.67 µM | [12] 2.19 µM
inactive: [13] | [1] | [2] | [16] | [4] | [7] | [8] | [9] | [15]

CC1(C(=O)Nc2ccc(O)c(Cl)c2Cl)CCCCC1
active: [15] 82.2 µM
not listed: [11] | [12] | [13] | [14]
inactive: all other assays above

CCOC(=O)COc1cc(-c2nn(C)c(OC(F)F)c2Cl)c(F)cc1Cl
not listed: [1] | [7] | [10] | [15] | [17] | [18] | [19] | [20]
inactive: all other assays above

Cc1nn(-c2cc(NS(C)(=O)=O)c(Cl)cc2Cl)c(=O)n1C(F)F
not listed: [4] | [9] | [15] | [17] | [18] | [19] | [20]
inactive: all other assays above

CSc1nnc(C(C)(C)C)c(=O)n1N
not listed: [5] | [15] | [17] | [18] | [19] | [20]
inactive: all other assays above
